Assay results taken from PubChem BioAssay (NCI).
Compounds without any hit were thinned out: in the full panel of roughly 79,000, 15% have a hit. Active and inactive are the calls of the source. Rule as the data show it: active = growth inhibition above about 70%; inactive = the rest.

Key:
[1] = NCI Yeast Anticancer Drug Screen. Data for the rad52 strain (AID 147);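 also: 0% = growth of vehicle-treated control cultures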; conditions: S. cerevisiae rad52 mutant growth inhibition, active compounds read high
In short: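 The repair-mutant yeast strain was incubated with compounds, then growth was read and inhibition derived relative to vehicle.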

[2] = NCI Yeast Anticancer Drug Screen. Data for the wt1 strain (AID 149);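 also: 0% = growth of vehicle-treated wt1 cultures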; conditions: S. cerevisiae wt1 strain (SPY 50644) growth inhibition, active compounds read high
In short: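 Using yeast strain wt1, compound-induced growth inhibition was determined against vehicle-treated cultures.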

[3] = NCI Yeast Anticancer Drug Screen. Data for the rad50EPP+ strain (AID 151);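 also: 0% = growth of vehicle-treated control cultures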; conditions: S. cerevisiae rad50 mutant strain, active compounds read high
In short: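 Vehicle-normalised growth inhibition; rad50EPP+ yeast strain, altered in DNA damage repair, compound-treated.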

[4] = NCI Yeast Anticancer Drug Screen. Data for the mgt1 strain (AID 153); conditions: S. cerevisiae mgt1 mutant growth inhibition, active compounds read high
In short: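 Vehicle-normalized growth inhibition is determined in mgt1 yeast, a strain selected for a defined alteration in DNA repair or cell cycle control.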

[5] = NCI Yeast Anticancer Drug Screen. Data for the rad50 strain (AID 155);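 also: 0% = growth of vehicle-only cultures of the same strain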; conditions: S. cerevisiae rad50 strain growth inhibition, active compounds read high
In short: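 Relative growth inhibition (compound vs vehicle) was measured in yeast with a defined repair-gene alteration.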

[6] = NCI Yeast Anticancer Drug Screen. Data for the mec2-1 strain (AID 157); conditions: S. cerevisiae mec2-1 strain, active compounds read high
In short: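 Mutant yeast (mec2-1) grown with compound; growth inhibition relative to vehicle control reported.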

[7] = NCI Yeast Anticancer Drug Screen. Data for the rad14 strain (AID 159);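 also: 0% = growth of vehicle-treated control cultures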; conditions: S. cerevisiae rad14 strain growth inhibition, active compounds read high
In short: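 Screen for anticancer potential: a yeast strain altered in DNA damage repair is grown with compound, and reduced growth is quantified against vehicle controls.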

[8] = NCI Yeast Anticancer Drug Screen. Data for the sgs1 mgt1 strain (AID 161);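 also: 0% = growth of cultures given vehicle only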; conditions: S. cerevisiae sgs1 mgt1 strain, active compounds read high
In short: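 This yeast growth screen uses a strain with defined DNA-repair lesions; compound-treated growth is compared with vehicle-treated growth.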

[9] = NCI Yeast Anticancer Drug Screen. Data for the CLN2oe strain (AID 163);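 also: 0% = growth of vehicle-only control cultures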; conditions: S. cerevisiae CLN2oe strain, active compounds read high
In short: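 Compounds are applied to yeast harbouring a defined cell-cycle control change; reduced growth compared with vehicle-treated controls gives the value.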

[10] = NCI Yeast Anticancer Drug Screen. Data for the cln2 rad14 strain (AID 165);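 also: 0% = growth equal to vehicle treated cultures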; conditions: S. cerevisiae cln2 rad14 strain, active compounds read high
In short: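 Readout is yeast growth inhibition versus vehicle-treated controls, using a strain with cln2 and rad14 alterations exposed to compound.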

[11] = NCI Yeast Anticancer Drug Screen. Data for the bub3 strain (AID 167); conditions: S. cerevisiae bub3 mutant strain, active compounds read high
In short: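 Screening used yeast with an engineered genetic alteration affecting cell cycle control. Compound-exposed cultures were compared with vehicle cultures, and reduced growth was taken as inhibition.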

[12] = NCI Yeast Anticancer Drug Screen. Data for the wt2 strain (AID 169);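 also: 0% = growth of vehicle-treated yeast cultures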; conditions: S. cerevisiae wt2 strain growth inhibition, active compounds read high
In short: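 Against vehicle-treated controls, the growth of yeast exposed to each compound was compared, and the inhibition was recorded.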

[13] = NCI Yeast Anticancer Drug Screen. Data for the mlh1 strain (AID 171);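 also: 0% = growth of vehicle-treated control cultures of the same strain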; conditions: S. cerevisiae mlh1 strain growth inhibition, active compounds read high
In short: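 Measured: yeast growth. Reference: vehicle-treated controls. Organism: strain with a defined alteration affecting DNA damage repair or cell cycle control, treated with compound.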

[14] = NCI Yeast Anticancer Drug Screen. Data for the sgs1 strain (AID 173);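 also: 0% = growth of vehicle-only control cultures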; conditions: S. cerevisiae sgs1 mutant, active compounds read high
In short: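 Each compound was added to cultures of the altered yeast strain. Growth was recorded, and inhibition was derived by comparison with vehicle controls.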

[15] = NCI Yeast Anticancer Drug Screen. Data for the mlh1 rad18 strain (AID 175); conditions: S. cerevisiae mlh1 rad18 strain growth inhibition, active compounds read high
In short: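 Genetically defined yeast (DNA repair-deficient) exposed to compounds; growth inhibition determined relative to vehicle.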

[16] = NCI Yeast Anticancer Drug Screen. Data for the rad18 strain (AID 177); conditions: S. cerevisiae rad18 mutant growth inhibition, active compounds read high
In short: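 Vehicle-treated cultures served as the baseline for scoring compound-induced growth inhibition in DNA-repair-mutant yeast.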

[17] = at 5.0 µM (retest, dose inferred, filed as 0.5)
[18] = at 50.0 µM (retest, dose inferred, filed as 5.0)

Measured: growth inhibition

O=P(C(=S)Nc1c(Cl)cccc1Cl)(c1ccccc1)c1ccccc1
inactive: [1]; at 1.2 µM 21% | [1]; at 3.7 µM 24% | [1]; at 11.0 µM 22% | [1]; at 33.0 µM 24% | [2]; at 1.2 µM 31% | [2]; at 3.7 µM 25% | [2]; at 11.0 µM 18% | [2]; at 33.0 µM 24% | [3]; at 1.2 µM 6% | [3]; at 3.7 µM 8% | [3]; at 11.0 µM 24% | [3]; at 33.0 µM 19% | [3]; at 100.0 µM 31% | [4]; at 1.2 µM 11% | [4]; at 3.7 µM -16% | [4]; at 11.0 µM -11% | [4]; at 33.0 µM -1% | [5]; at 1.2 µM 20% | [5]; at 3.7 µM 8% | [5]; at 11.0 µM 14% | [5]; at 33.0 µM 1% | [6]; at 1.2 µM 5% | [6]; at 3.7 µM 9% | [6]; at 11.0 µM 14% | [6]; at 33.0 µM 7% | [7]; at 1.2 µM -13% | [7]; at 3.7 µM -14% | [7]; at 11.0 µM -16% | [7]; at 33.0 µM -18% | [8]; [17] -6% | [9]; at 1.2 µM 8% | [9]; at 3.7 µM 21% | [9]; at 11.0 µM 15% | [9]; at 33.0 µM 16% | [10]; [17] 41% | [11]; at 1.2 µM 0% | [11]; at 3.7 µM 4% | [11]; [17] 21% | [11]; at 11.0 µM 14% | [11]; at 33.0 µM 11% | [12]; at 1.2 µM 21% | [12]; at 3.7 µM 8% | [12]; at 11.0 µM 15% | [12]; at 33.0 µM 35% | [13]; at 1.2 µM 10% | [13]; at 3.7 µM 10% | [13]; at 11.0 µM 0% | [13]; at 33.0 µM 6% | [14]; at 1.2 µM 25% | [14]; at 3.7 µM 13% | [14]; at 11.0 µM 3% | [14]; at 33.0 µM 18% | [15]; [17] 60% | [16]; at 1.2 µM -12% | [16]; at 3.7 µM -20% | [16]; at 11.0 µM -22% | [16]; at 33.0 µM -12%
active: [1]; at 100.0 µM 97% | [2]; at 100.0 µM 96% | [4]; at 100.0 µM 95% | [5]; [17] 73% | [5]; [18] 99% | [5]; at 50.0 µM 87.7% | [5]; at 100.0 µM 95% | [6]; [17] 71% | [6]; [18] 99% | [6]; at 50.0 µM 91% | [6]; at 100.0 µM 94% | [7]; at 100.0 µM 94% | [8]; [18] 95% | [8]; at 50.0 µM 88.3% | [9]; at 100.0 µM 95% | [10]; [18] 96% | [10]; at 50.0 µM 89.9% | [11]; [18] 75% | [11]; at 50.0 µM 89% | [11]; at 100.0 µM 97% | [12]; at 100.0 µM 96% | [13]; at 100.0 µM 95% | [14]; at 100.0 µM 95% | [15]; [18] 98% | [15]; at 50.0 µM 87.2% | [16]; at 100.0 µM 96%

CC(C)C(=O)CC(Sc1ccc(N)cc1)c1ccccc1 (stereo not drawn)
inactive: [1]; at 1.2 µM 2% | [1]; at 3.7 µM 8% | [1]; at 11.0 µM 23% | [1]; at 33.0 µM 47% | [2]; at 1.2 µM -4% | [2]; at 3.7 µM -4% | [2]; at 11.0 µM -1% | [2]; at 33.0 µM 10% | [2]; at 100.0 µM 18% | [3]; at 1.2 µM -5% | [3]; at 3.7 µM -4% | [3]; at 11.0 µM 1% | [3]; at 33.0 µM 6% | [3]; at 100.0 µM 8% | [4]; at 1.2 µM -2% | [4]; at 3.7 µM -5% | [4]; at 11.0 µM 27% | [4]; at 33.0 µM 32% | [4]; at 100.0 µM 58% | [5]; at 1.2 µM -1% | [5]; at 3.7 µM 1% | [5]; [17] -22% | [5]; at 11.0 µM -19% | [5]; at 33.0 µM 24% | [5]; at 50.0 µM 55.6% | [5]; at 100.0 µM 42% | [6]; at 1.2 µM 1% | [6]; at 3.7 µM -2% | [6]; [17] -2% | [6]; at 11.0 µM 10% | [6]; at 33.0 µM 27% | [6]; at 50.0 µM 36.5% | [6]; at 100.0 µM 40% | [7]; at 1.2 µM 1% | [7]; at 3.7 µM 2% | [7]; at 11.0 µM 6% | [7]; at 33.0 µM 25% | [7]; at 100.0 µM 46% | [8]; [17] -26% | [8]; at 50.0 µM 53% | [9]; at 1.2 µM -2% | [9]; at 3.7 µM -13% | [9]; at 11.0 µM -7% | [9]; at 33.0 µM 20% | [9]; at 100.0 µM 35% | [10]; [17] -3% | [10]; [18] 57% | [10]; at 50.0 µM 27.8%
active: [1]; at 100.0 µM 83% | [5]; [18] 77% | [6]; [18] 88% | [8]; [18] 87% | [11]; at 1.2 µM 87% | [11]; at 3.7 µM 89% | [11]; [17] 89% | [11]; at 11.0 µM 90% | [11]; at 33.0 µM 91% | [11]; [18] 98% | [11]; at 50.0 µM 85.1% | [11]; at 100.0 µM 92%
